Source: PubChem
ELG1 DNA repair – blocks ELG1-dependent DNA repair in HEK293T cells; HEK293T ELG1-luciferase reporter, luminescence, 16 h; DNA damage induced by 5-fluorouridine; Potency, µM (titrated, usually from 46.1 µM), hits mostly inhibitors; 2.3% of 330,000 active; AID 504467; also: nearly all actives have a fitted effect of over 55% in size
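DMSO vehicle served as the neutral condition. Each well held 2,000 cells given 5-fluorouridine plus compound; after 16 hr at 37 °C/5% CO2, ONE-Glo was added and luciferase measured 30 min later.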
MCF10A rerep – inducers of DNA re-replication in MCF 10A breast cells | MCF 10A DNA re-replication, Hoechst nuclear intensity, 48 h | Potency, µM (titrated, usually from 46.1 µM), actives largely listed as activators | 2.9% of 350,000 active | AID 624296; also: nearly all actives have a fitted effect of over 50% in size
KB-3-1 cytotox – KB-3-1 parental cell cytotoxicity | AID 1347075 | KB-3-1 viability, CellTiter-Glo ATP luminescence, 72 h | Potency, µM (highest dose often 46.1 µM), usual class: cytotoxic | 1.4% of 400,000 active; also: nearly all actives have a fitted effect of over 60% in size
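Using CellTiter-Glo luminescence, growth of non-resistant KB-3-1 adenocarcinoma cells is assessed 72 h after pin-tool compound addition at 37 °C. Normalized responses across the concentration series yield fitted curves.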
KB-V1 cytotox – kills drug-selected multidrug resistant KB-V1 cells; Potency, µM (highest dose often 46.1 µM), hits mostly cytotoxic; AID 1347076; KB-V1 MDR cells viability, CellTiter-Glo, 72 h; 3.4% of 400,000 active; also: nearly all actives have a fitted effect of over 60% in size
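Compound-treated KB-V1 multidrug-resistant cells, 72 h, 37 degrees C; viability by CellTiter-Glo. Fitted qHTS curves give the values.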
SW480 rereplic – inducers of DNA re-replication in SW480 colon cancer cells | SW480 DNA re-replication, Hoechst DNA content imaging, 48 h | Potency, µM (titrated, usually from 46.1 µM), actives largely listed as activators | 1.8% of 340,000 active | AID 624297; also: nearly all actives have a fitted effect of over 55% in size
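Treated cells incubate 48 hr (37 C, 5% CO2), are stained 40 min with Hoechst, and nuclear fluorescence is enumerated; a rise in nuclei with high DNA signal marks re-replication.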
ELG1 Luc conf – confirmation of human ELG1-dependent DNA repair inhibitors; shares compounds with ELG1 DNA repair; HEK293T ELG1-luciferase levels, luminescence; cells co-treated with 5-fluorouridine; Potency, µM (series often up to 46.1 µM), hits mostly inhibitors; 68% of 670 active; also: nearly all actives have a fitted effect of over 55% in size
ELG1-Luc MMS – inhibits ELG1-dependent repair under MMS stimulation in HEK293T cells. shares compounds with ELG1 DNA repair. HEK293T luciferase-tagged ELG1 level, MMS stimulated. 53% of 670 active. AID 624249. Potency, µM (highest dose often 46.1 µM), actives largely listed as inhibitors; also: nearly all actives have a fitted effect of over 60% in size
ELG1 5FU viab – confirmation of ELG1 repair inhibitors: viability with 5FU; shares compounds with ELG1 DNA repair; cell viability with 5-FU, ELG1-dependent repair; Potency, µM (titrated, usually from 46.1 µM), actives largely listed as cytotoxic; 670 tested, under 10 active; AID 624250;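 also: ELG1-luc HEK293T cells cotreated with 5-fluorouridine at 10 µM final; viability measured 16 h after compound addition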
ELG1 MMS viab – confirmation of ELG1 repair inhibitors: viability with MMS. Potency, µM (doses to about 46.1 µM), actives largely listed as cytotoxic. shares compounds with ELG1 DNA repair. AID 624251. Cell viability with MMS, ELG1-dependent DNA repair. 33% of 670 active;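 also: ELG1-luc HEK293T cells co-treated with 10 µM MMS; viability read 16 h after compound addition; nearly all actives have a fitted effect of over 60% in size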
Cell viab unstim – affects unstimulated cell viability, ELG1 hit counter-screen; Potency, µM (highest dose often 45.9 µM), actives largely listed as cytotoxic; 8% of 900 active; cell viability counter-screen, unstimulated, luminescence; shares compounds with ELG1 DNA repair; AID 624252;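 also: compound exposure lasted 16 hours before reading; nearly all actives have a fitted effect of over 55% in size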
Hits are given with their value; – = inactive; ? = inconclusive; · = no result given; [ ] = dose if it differs, or a comment. An excerpt weighted towards active compounds, which were near 8.1% of everything screened. Calls follow the shape of the dose curve; as a rule, active = well fitted curve in the direction sought with a large enough effect; inconclusive = small, poorly fitted or top-dose-only effect, or another doubt; inactive = no such curve, though single readings can be large; an effect the other way counts as inactive or inconclusive.

SMILES	ELG1 DNA repair	MCF10A rerep	KB-3-1 cytotox	KB-V1 cytotox	SW480 rereplic	ELG1 Luc conf	ELG1-Luc MMS	ELG1 5FU viab	ELG1 MMS viab	Cell viab unstim
CCOc1ccc(CC(=O)Nc2ccc(NC(=O)c3ccco3)cc2)cc1OCC	2.31µM	–	–	?	–	?	0.0628µM	–	0.0705µM	–
CCOc1ccc(C(=O)Nc2ccccc2N2CCN(C(=O)c3ccccc3)CC2)cc1[N+](=O)[O-]	4.61µM	–	·	·	–	6.28µM	?	–	–	–
Cc1ccc(NC(=O)CSc2nc(-c3cccs3)nc3cc(=O)[nH]n23)cc1	·	·	–	?	·	·	·	·	·	·
CCNc1cc(N2CCN(S(=O)(=O)c3ccc4c(c3)CCCC4)CC2)ccc1[N+](=O)[O-]	–	–	–	1.46µM	–	·	·	·	·	·
CN(c1ccc(OCC(=O)OCC(=O)Nc2ccc([N+](=O)[O-])cc2)cc1)S(=O)(=O)c1cccs1	·	–	–	–	–	·	·	·	·	·
O=C(Nc1nnc(S(=O)(=O)N2CCCCC2)s1)c1cccc(Br)c1	–	–	?	–	–	·	·	·	·	·
NC(=O)c1c(NC(=O)CSc2nc3c(c(C(F)(F)F)n2)CCc2ccccc2-3)sc2c1CCCC2	–	–	–	–	–	·	·	·	·	·
CN(C(=O)CN1C(=O)c2ccccc2S1(=O)=O)C1CCCCC1	?	–	–	–	–	·	·	·	·	–
Cc1ccc(NC(=O)Cn2cnc3ccccc32)cc1C	4.6µM	–	–	–	?	–	?	–	?	?
NC(=O)[C@H]1CC2(CC(c3cccc(NC(=O)COc4ccc(Cl)cc4)c3)=NO2)CN1C(=O)c1ccc(Cl)cc1 (some centres not stated)	?	?	–	–	?	·	·	·	·	·
COc1cc(C(=O)Nc2ccccc2C2COC(=O)C2=N)cc(OC)c1OC (configuration not stated)	–	–	–	12µM	–	·	·	·	·	·
OC(c1ccc(Cl)cc1)c1ncc(-c2ccccc2F)[nH]1 (configuration not stated)	·	·	–	–	·	·	·	·	·	·
CC1(C(=O)NCc2ccc(C(F)(F)F)cc2)CCN1Cc1ccccc1OC(F)F (configuration not stated)	·	·	–	–	·	·	·	·	·	·
CSCCC(NC(=O)c1cccc(S(=O)(=O)N2CCOCC2)c1)c1nc2ccccc2[nH]1 (configuration not stated)	–	–	–	–	–	·	·	·	·	·
NN=C1c2ccccc2-c2ccc(N)cc21	·	–	–	–	–	·	·	·	·	·
COc1cc2ccccc2nn1	–	–	–	–	–	·	·	·	·	·
CC(C)(C)OC(=O)C[C@@H]1C/C=C\C[C@@H](CC(=O)N(CCO)Cc2ccccc2)C(=O)NC[C@H](c2ccccc2)OC1=O	1.5µM	–	–	?	–	13µM	7.9µM	–	?	?
C=CC[C@@H](CC(=O)NCCO)C(=O)NC[C@H](OC(=O)[C@@H](CC=C)Cc1ccc(F)cc1)c1ccccc1	3.3µM	–	–	?	–	?	14µM	?	–	–
CC(C)NC(=O)Nc1cccc2c1O[C@H](CN(C)C(=O)Nc1ccc(C(F)(F)F)cc1)[C@@H](C)CN([C@H](C)CO)C2=O	1.3µM	–	–	–	–	2.2µM	–	?	–	–
c1ccc(Nc2scc(-c3ccccc3)[n+]2Cc2ccco2)cc1	?	–	?	?	–	·	·	·	·	·
CC(=O)c1c(C)[nH]c(C(=O)COC(=O)CNS(=O)(=O)c2ccccc2)c1C	–	–	–	–	–	·	·	·	·	·
CNc1nc2c(-c3ccc(Cl)cc3)nnn2c2ccccc12	?	?	–	–	–	·	·	·	·	·
